Tested on: Vero E6 infected with SARS-CoV-2
Assay: inhibition of SARS-CoV-2 cytopathic effect; higher = more antiviral protection, active = above 15
Conditions: 48 h

Measured: inhibition of SARS-CoV-2 cytopathic effect

C#C[C@]1(O)CC[C@H]2[C@@H]3CCC4=CC(=O)CC[C@@H]4[C@H]3CC[C@@]21C [Norethindrone (Norethisterone)]
inactive: 1 nM -1.49% | 8.33 nM -0.9% | 100 nM -1.69% | 833.33 nM 1.37% | 10000 nM 2.33%

Nc1nc(NC2CC2)c2ncn([C@H]3C=C[C@@H](CO)C3)c2n1
inactive: 1 nM -0.53% | 8.33 nM -0.06% | 100 nM 0.24% | 833.33 nM 0.84% | 10000 nM 0.33%

CCCCCCCCCCCCCCCC(=O)O[C@@H]1[C@@H](O)[C@@H](O)[C@@H]([C@H](NC(=O)[C@@H]2C[C@@H](CCC)CN2C)[C@H](C)Cl)O[C@@H]1SC [clindamycin-palmitate]
inactive: 1 nM -0.87% | 8.33 nM -2.61% | 100 nM -3.02% | 833.33 nM -0.74% | 10000 nM -3.94%

COc1ccc(C2C(=O)c3ccccc3C2=O)cc1 [anisindione]
inactive: 1 nM 0.46% | 8.33 nM 1.92% | 100 nM 2.19% | 833.33 nM -3.04% | 10000 nM -1.46%

CNS(=O)(=O)Cc1ccc2[nH]cc(CCN(C)C)c2c1 [sumatriptan]
inactive: 1 nM 1.16% | 8.33 nM 0.24% | 100 nM 1.25% | 833.33 nM 0.28% | 10000 nM -0.08%

C=C(c1ccccc1OCc1cccc(Cl)c1)n1ccnc1 [croconazole]
inactive: 1 nM -1.55% | 8.33 nM -2.51% | 100 nM 0.21% | 833.33 nM 2.28% | 10000 nM -1.36%

O=C1c2cccc(O)c2C(=O)c2c(O)cc(CO)cc21 [aloe-emodin]
inactive: 1 nM -3.13% | 8.33 nM -0.39% | 100 nM -0.52% | 833.33 nM -3% | 10000 nM -2.43%

Cn1cc(-c2ccc(F)c(C(F)(F)F)c2)nc1C1CCN(c2ncnc3[nH]ncc23)CC1
inactive: 1 nM 0.45% | 8.33 nM -0.64% | 100 nM -1.2% | 833.33 nM -2.86% | 10000 nM -3.92%

CCN(C(=O)c1c(O)c2c(Cl)cccc2n(C)c1=O)c1ccccc1 [laquinimod]
inactive: 1 nM 1.55% | 8.33 nM -0.45% | 100 nM 0.71% | 833.33 nM -5.3% | 10000 nM -6.25%

CCOC(=O)[C@H](CCc1ccccc1)N[C@@H](C)C(=O)N1Cc2cc(OC)c(OC)cc2C[C@H]1C(=O)O [moexipril]
inactive: 1 nM -1.91% | 8.33 nM 1.34% | 100 nM -0.63% | 833.33 nM -0.22% | 10000 nM 0.1%

Cc1cc(N2CCN([C@@H]3CN[C@H](C(=O)N4CCSC4)C3)CC2)n(-c2ccccc2)n1 [teneligliptin]
inactive: 1 nM 0.52% | 8.33 nM 1.21% | 100 nM 1% | 833.33 nM 1.12% | 10000 nM -2.67%

CC(NC(C)(C)C)C(=O)c1cccc(Cl)c1 (stereo not given) [bupropion]
inactive: 1 nM 1.88% | 8.33 nM 2.11% | 100 nM -0.69% | 833.33 nM -0.93% | 10000 nM -2.06%

CCOC(=O)CCNc1cc(N2CCc3ccccc3CC2)nc(-c2ccccn2)n1
inactive: 1 nM -5.53% | 8.33 nM 0.27% | 100 nM 1.52% | 833.33 nM 1.83% | 10000 nM -0.53%

C/C=C/C[C@@H](C)C(=O)[C@H]1C(=O)N[C@@H](C(C)C)C(=O)N(C)CC(=O)N(C)[C@@H](CC(C)C)C(=O)N[C@@H](C(C)C)C(=O)N(C)[C@@H](CC(C)C)C(=O)N[C@@H](C)C(=O)N[C@H](C)C(=O)N(C)[C@@H](CC(C)C)C(=O)N(C)[C@@H](CC(C)C)C(=O)N(C)[C@@H](C(C)C)C(=O)N1C [valspodar]
inactive: 1 nM -5.19% | 8.33 nM -0.88% | 100 nM -1.83% | 833.33 nM 0.22% | 10000 nM 8.33%

CCC/C=C1\OC(=O)C2=C1CCC=C2 [ligustilide]
inactive: 1 nM 8.3% | 8.33 nM 9.89% | 100 nM 8.75% | 833.33 nM 5.16% | 10000 nM 5.79%

O=C(O)CC(S)C(=O)O (stereo not given) [mercaptosuccinic-acid]
inactive: 1 nM 0.69% | 8.33 nM 3.36% | 100 nM 4.14% | 833.33 nM 3.72% | 10000 nM -0.09%

CC(C)(C(=O)O)c1ccc(C(O)CCCN2CCC(C(O)(c3ccccc3)c3ccccc3)CC2)cc1 (stereo not given) [fexofenadine]
inactive: 1 nM 0.81% | 8.33 nM -0.73% | 100 nM -0.49% | 833.33 nM 1.17% | 10000 nM 2.18%

Cc1cc2c(C(N)=O)cccc2n1-c1nc2c(c(NCc3ccccc3)n1)COCC2
inactive: 1 nM 1.91% | 8.33 nM -0.78% | 100 nM -2.17% | 833.33 nM 11.2% | 10000 nM -31.7%

COc1cc(C[C@H](C)[C@H](C)Cc2ccc3c(c2)OCO3)ccc1O [macelignan]
inactive: 1 nM 0.71% | 8.33 nM -0.62% | 100 nM 0.01% | 833.33 nM 2.57% | 10000 nM 1.91%

CN[C@@H](C)[C@H](O)c1ccccc1 [ephedrine]
inactive: 1 nM -1.32% | 8.33 nM -0.23% | 100 nM 1.57% | 833.33 nM 3.01% | 10000 nM -0.52%

C[C@H](CCC(=O)O)[C@H]1CC[C@H]2[C@@H]3[C@H](O)C[C@@H]4C[C@H](O)CC[C@]4(C)[C@H]3C[C@H](O)[C@]12C [cholic-acid]
inactive: 1 nM -0.3% | 8.33 nM 0.75% | 100 nM 0.02% | 833.33 nM -0.84% | 10000 nM 0.54%

O=C(CCCCC(=O)Nc1c(I)cc(I)c(C(=O)O)c1I)Nc1c(I)cc(I)c(C(=O)O)c1I [iodipamide]
inactive: 1 nM -2.81% | 8.33 nM -3.21% | 100 nM -1.82% | 833.33 nM -3.34% | 10000 nM 0.05%

CN[C@@H](C)[C@H]1[C@H](O)C[C@@]2(C)[C@@H]3CC[C@H]4C(C)(C)[C@@H](NC)CC[C@@]45C[C@@]35CC[C@]12C [cyclovirobuxin-D]
inactive: 1 nM -0.38% | 8.33 nM 2.73% | 100 nM 3.9% | 833.33 nM 2.48% | 10000 nM -7.38%

Cc1cc(C#N)cc(C)c1Oc1nc(Nc2ccc(C#N)cc2)nc(N)c1Br [etravirine]
inactive: 1 nM -0.95% | 8.33 nM -0.81% | 100 nM -2.15% | 833.33 nM -5.24% | 10000 nM -2.04%

CC1=C(C(=O)O)N2C(=O)[C@@H](NC(=O)[C@H](N)C3=CCC=CC3)[C@H]2SC1 [cephradine]
inactive: 1 nM 0.46% | 8.33 nM -1.94% | 100 nM -0.29% | 833.33 nM 0.485% | 10000 nM -2.73%

Cc1c(NC(=O)N2CCOCC2)ccc2c1c1ccccc1n2C(C)C
inactive: 1 nM 0.94% | 8.33 nM -0.34% | 100 nM -2.07% | 833.33 nM 2.48% | 10000 nM 0.62%

C[N+]1(C)CCC(OC(=O)C(O)(c2ccccc2)C2CCCC2)C1 (stereo not given) [glycopyrrolate]
inactive: 1 nM -3.43% | 8.33 nM -1.27% | 100 nM -0.55% | 833.33 nM -0.2% | 10000 nM -1.06%

CCNC(=O)Nc1ccc(-c2nc3c(c(N4CCOC[C@@H]4C)n2)CCN(C2COC2)C3)cc1
inactive: 1 nM 0.65% | 8.33 nM -0.06% | 100 nM -0.8% | 833.33 nM 0.29% | 10000 nM -0.84%

COc1ccc(/C=C2\CCCN=C2c2cccnc2)c(OC)c1
inactive: 1 nM -0.63% | 8.33 nM 0.1% | 100 nM 0.18% | 833.33 nM 1.08% | 10000 nM 2.4%

C[C@]12CC[C@@H]3c4ccc(OS(=O)(=O)O)cc4CC[C@H]3[C@@H]1CCC2=O [estropipate]
inactive: 1 nM -1.99% | 8.33 nM 1.92% | 100 nM 0.66% | 833.33 nM 1.96% | 10000 nM -6.12%

Cc1cccc(C)c1NC(=O)c1ccccc1C(=O)O [ftaxilide]
inactive: 1 nM -0.49% | 8.33 nM 0.92% | 100 nM -1.2% | 833.33 nM 0.63% | 10000 nM 1.39%

CC(C)C[C@H](NC(=O)CNC(=O)c1cc(Cl)ccc1Cl)B1OC(=O)C(CC(=O)O)(CC(=O)O)O1
active: 100 nM 21.2% | 833.33 nM 34.2% | 10000 nM 18.7%
inactive: 1 nM -0.89% | 8.33 nM 1.36%

O=C(/C=C/c1ccc2ccc(C(F)(F)F)cc2n1)c1ccncc1
inactive: 1 nM 1.93% | 8.33 nM 0% | 100 nM -3.01% | 833.33 nM 0.28% | 10000 nM 5.19%

CS(=O)(=O)c1ccc(-c2nnc(/C=C/c3nnc(-c4ccc(C#N)cc4)o3)n2-c2ccccc2Cl)nc1
inactive: 1 nM 0.69% | 8.33 nM 0.31% | 100 nM -0.3% | 833.33 nM -2.5% | 10000 nM 2.17%

OCc1ccc(CO)o1 [2,5-furandimethanol]
inactive: 1 nM -0.97% | 8.33 nM 0.38% | 100 nM 0.27% | 833.33 nM 2.21% | 10000 nM 0.97%

CCCCCCCCCCCCCCOC(=O)c1cccnc1 [myristyl-nicotinate]
inactive: 1 nM 0.94% | 8.33 nM 2.86% | 100 nM 0.68% | 833.33 nM 1.76% | 10000 nM 1.2%

COc1c(C)c2c(c(O)c1C/C=C(\C)CCC(=O)O)C(=O)OC2 [mycophenolic-acid]
inactive: 1 nM -0.65% | 8.33 nM -1.16% | 100 nM 0.96% | 833.33 nM 2.06% | 10000 nM 12.9%

O=C(O)COc1ccc(/C=C2\SC(=O)NC2=O)cc1
inactive: 1 nM 0.12% | 8.33 nM 0.67% | 100 nM 5.3% | 833.33 nM 4.16% | 10000 nM -0.64%

— the supplement of paper PMC13380429
